Screening results (PubChem)
Tgondii IFNg: T. gondii growth inhibition under IFN-gamma; Toxoplasma gondii growth in IFN-gamma-treated host cells; hits give low values; activity change, negative = inhibition, % (concentration not given with the values); 3.8% of 69,000 active; AID 1259416; in the data active means activity change below about -70%, passing the limit was not always enough;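 further: host cells are HeLa cells infected with Toxoplasma gondii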
Hits are given with their value; - = inactive. Shown is part of a subset that was picked to be rich in hits.

SMILES | Tgondii IFNg
CC1CCCCN1S(=O)(=O)c1ccc(NC(=O)c2cnccn2)cc1 (stereo not given) | -
COc1cccc(NC(=O)Nc2ccc3c(c2)C(=O)N(C)C[C@H](OC)[C@@H](C)CN[C@H](C)CO3)c1 | -
CNCc1ccccc1 | -
COc1ccc(C2c3[nH]c4ccccc4c3CCN2C(=O)c2cccc(OC)c2)cc1 (stereo not given) | -98.7
O=C(c1ccc(F)cc1)N1CCCC2(COCCN(CC3CC3)C2)C1 (stereo not given) | -
CCc1nc(C)c(C(=O)N(C)Cc2snnc2C)o1 | -
CCCn1cc(CCNC(=O)c2cc3ccccc3[nH]2)c2cccnc21 | -83
CCCN1C(=O)CCc2cc(NC(=O)CCOC)ccc21 | -
O=C(O)c1ccccc1C1CCN(Cc2ccccc2-n2cccn2)C1 (stereo not given) | -
CC(=O)N1CCC2(CN(Cc3cccs3)C2)OCC1C(=O)O (stereo not given) | -
COc1cc2ncnc(Nc3ccc(F)c(Cl)c3)c2cc1NC(=O)/C=C/CN1CCCCC1 | -81.9
C[C@H](Oc1cc(-c2cnn(C3CCNCC3)c2)cnc1N)c1c(Cl)ccc(F)c1Cl | -
CC(C)CCN1[C@@H]2CCN(C(=O)c3ccc[nH]3)CC[C@@H]2Oc2ccccc2S1(=O)=O | -
CC(Cc1ccncc1)NC(=O)CCc1nc(-c2ccccc2F)no1 (stereo not given) | -
CO[C@H]1CN(C)C(=O)c2cc(NC(=O)c3ccc(Oc4ccccc4)cc3)ccc2OC[C@H](C)NC[C@H]1C | -98
FC(F)(F)c1cccc(-c2ccc(-c3cccc(C(F)(F)F)c3)o2)c1 | -
Cc1ccc2cccnc2c1NC(=O)Cc1c(C)nc2[nH]nc(C)n2c1=O | -
COCCN1C(=O)CCc2cc(NS(=O)(=O)c3cccc(OC)c3)ccc21 | -
CC1CC(N(C(=O)c2ccco2)c2ccccc2)c2ccccc2N1C(=O)c1ccco1 (stereo not given) | -
Nc1ccc(OCCN2CCCCCC2)cc1 | -
Cc1ccc(-n2nnc(-c3ccc(Cl)cc3)n2)cc1 | -
CCCCN(CC)CCNC(=O)C1=C(C)C(=O)OC12CCN(CC)CC2 | -
O=C(c1cncc(N2CC(c3cccnc3)C2)n1)N1CCOCC1 | -
COc1ccc(C)cc1NC(=O)Cn1ncc2c(N3CCOCC3)ncnc21 | -
COc1ccc(CCN(C)CCCC(C#N)(c2cc(OC)c(OC)c(OC)c2)C(C)C)cc1OC (stereo not given) | -
SMILES | Tgondii IFNg
COc1ccc(-c2nc3c(s2)CN(S(=O)(=O)c2ccccc2C)CC3)cc1 | -115
CC(=O)C(Sc1nccc(-c2cccnc2)n1)C(C)=O | -
Cc1ccc(-c2cnc(-n3cnnc3)c(C)c2)c(-n2cccn2)c1 | -
Cc1cc(C)c(NC(=O)C(=O)NCCc2csc(-c3cccc(F)c3)n2)c(C)c1 | -80
COc1ccc(F)cc1C(=O)C1CCCN(CCc2c[nH]c(=O)n(C)c2=O)C1 (stereo not given) | -
CC(C)N(C)[C@@H]1CCN(S(=O)(=O)C2CC2)[C@H]1Cc1cnn(C)c1 | -
CCc1cnc(C)nc1-c1ccc(-c2ccn[nH]2)cc1 | -
CN(CCCc1cnn(C)c1)Cc1cc2ccc(F)cc2[nH]c1=O | -
COc1cc(-c2ccc(S(C)(=O)=O)cc2)nc(OC)n1 | -
COc1ccc(S(=O)(=O)NCCc2csc(-c3ccc(F)cc3)n2)cc1F | -
COC(=O)c1cscc1NC(=O)CC(CC(=O)O)c1ccccc1 (stereo not given) | -
Fc1ccc(NC(=S)Nc2ccccc2Cl)cc1 | -
CN1CCCN(CC2(O)CCNC2)CC1 (stereo not given) | -94
C[C@H](CO)N1C[C@H](C)[C@H](CN(C)C(=O)[C@@H](Cc2ccccc2)N(C)C)OCc2ccccc2-c2c(n(C)c3ccccc23)C1=O | -72
CCOc1ccc(-c2nc(CN3CCN(C(=O)Nc4cccc(Cl)c4)CC3)c(C)o2)cc1 | -
Cc1c(NC(=O)c2ncoc2-c2ccc(F)cc2)c(=O)n(-c2ccccc2)n1C | -
Cc1noc(CN(C)Cc2cc3cc4c(cc3[nH]c2=O)CCC4)n1 | -
CCCc1ccc(S(=O)(=O)Nc2ccc3c(c2)CCC(=O)N3CCOC)cc1 | -
CCCC(=O)Nc1ccc2c(c1)C(=O)N(C)C[C@@H](OC)[C@@H](C)CN(Cc1ccc(F)cc1)[C@H](C)CO2 | -
CCCCCCCC(=O)Nc1nnc(Sc2ccnc3cc(Cl)ccc23)s1 | -94.4
COc1ccc(CNc2nc(SCc3ccc(F)cc3)nc3ccccc23)cc1 | -
CCCNC(=O)c1cc(-c2cnc(NCc3ccccc3)nc2)cn1C | -82
CN(C)C1CCN(Cc2ccc(C(=O)Nc3ccc4c(cnn4C)c3)cc2)C1 (stereo not given) | -
O=C(Nc1cccc(N2CCC(NCCc3ccccc3C(F)(F)F)CC2)c1)c1ccncc1 | -
COc1ccc(C2(C(=O)N3CCC(n4nc(-c5ccsc5)ccc4=O)CC3)CC2)cc1 | -95
SMILES | Tgondii IFNg
Cc1nc(-c2ccc(F)cc2)sc1CCNS(=O)(=O)c1ccc(Cl)cc1 | -
CCOC(=O)c1nc(N(CC)c2ccccc2)c2ccccc2n1 | -
O=S(=O)(Cc1noc(-c2cc(Cl)cc(Cl)c2)n1)c1ccc(Cl)cc1 | -87
COc1ccc(-c2nc(Cn3c(C)cc(C)c(-c4nc(-c5ccccc5)no4)c3=O)c(C)o2)cc1 | -86.3
COc1ccc2[nH]c(=O)c3c(c2c1)OC(C)(C)C=C3 | -83.4
C[C@@H]1CN([C@@H](C)CO)C(=O)CCCn2nncc2CO[C@@H]1CN(C)Cc1cccc(C(F)(F)F)c1 | -
CCN(CC)c1ncnc2c1cnn2CC(=O)NCc1cccc(OC)c1 | -
O=C(c1cc(-c2ccsc2)n[nH]1)N1Cc2cnn(CCO)c2C1 | -
COc1ccc(-c2csc(NC3=NS(=O)(=O)c4ccccc43)n2)cc1OC | -
Cc1ccc(N2CCCC2=O)cc1S(=O)(=O)NCCc1c(C)noc1C | -
Cc1nnnn1-c1ccc(CC(=O)N2[C@H]3CCNC[C@@H]2CC3)cc1 | -
O=C1CCc2cc(S(=O)(=O)NC(c3ccccc3)c3ccccc3)cc3c2N1CCC3 | -
O=C(NCC1CCN(Cc2cnn(-c3ccccc3)c2)C1)C1CCC1 (stereo not given) | -
NS(=O)(=O)c1ccc(NC(=O)CSc2ncn(-c3ccccc3)n2)cc1 | -
O=C(Cc1cccc(F)c1)N1CCn2cnc(COCC3CC3)c2C1 | -
Cc1cccc2c(CCNC(=O)CN3C(=O)NC(=O)C3(C)C)c[nH]c12 | -
CC(C)c1cc(C(C)C)c(S(=O)(=O)Nc2ccc(O)cc2)c(C(C)C)c1 | -75
CCN1C(=O)CCc2cc(C(=O)N3CCOCC3)ccc21 | -
Cc1ccc(-c2coc(-c3ccc(NC(=O)NCc4ccc(F)cc4)cc3)n2)c(C)c1 | -
COC(=O)c1c(NCCc2cccs2)c2cccc(Cl)c2[nH]c1=O | -85.7
COc1ccc(-c2nc(N3CCCC3)c3ccccc3n2)cc1 | -
O=C(CN1C(=O)CCc2cc(Br)ccc21)NC1CCCCCC1 | -
Cc1ccc(-c2cc(-c3ccccc3)nc(-c3ccccc3)c2)cc1 | -
Cc1ccc2cc(CN(CCO)CCO)c(=O)[nH]c2c1 | -
COc1cccc(Cn2cc(NC(=O)C3(c4cc(C)cc(C)c4)CCOCC3)cn2)c1 | -
O=C(O)c1cc(C2CC2)nc2ccc(-c3cccc4c3CCNC4)cc12 | -
Cc1cccc(-c2nc(CSc3nc4c(c(=O)[nH]3)CN(C(C)C)CC4)c(C)o2)c1 | -
